This note sets out measurements from the supplement of paper PMC6555819.

The subject of this test is VDR:RXRa (NR concentration 270 nM, RXRa partner concentration 90 nM). Nature of the test: PBM binding z-score (relative to random genomic background probes); higher = stronger binding; sequences stand for … in GC…GCGATTGACAGCGTAGAATGAAGG
As to the method: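 Protein-binding microarray (Agilent 4x180K custom design, double-stranded 60-nt probes: 5' GC cap, 34-nt variable region, 24-nt constant primer region; full probe sequence given). Purified or IVT nuclear receptor:RXRα heterodimers (3:1 NR:RXRα, mostly 270:90 nM) or homodimers were incubated for 1 h in PBS with 2% milk and no ligand, then detected with Alexa488 antibodies. Fluorescence from o1-orientation probes (~5 replicates averaged) was converted to z-scores against 500 random hg19 background probes. Variable regions are seed direct-repeat (DR0–DR5) sites, all their single-nucleotide variants and half-site ablations.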
Take GCTTACGGGTCAAAGATTATAGCATGAATAGAAT: the PBM binding z-score is 3.28.
With TTACCAAGGTGAAGGTCGTTGCTCCCTCTGTAGA, the PBM binding z-score amounted to 1.36.
In turn, TCTTGTAGATCAGAAGGTTAAGAAAGCTGGCCAA came in with a PBM binding z-score of 0.671.
Next, TCTGCTAGGTCAACGATGATCAGCTAATCTGCTA: 1.17.
Next, TGATATAGGTAAACAGGTGAAAGTCCGTAAGTTA: 0.405; ACTAGCAGGCCTAGTTTGGGTCACTCAAACAAAG: -0.0369; TAGCCTAGGACATGGGCCAGTATACCACGCGAAC: -0.512.
Next, ATCTCTAAGTAACAAGTTCAGTGAAAGAGAGGAC: 1.87; CCTGCTAGGTCGTGGTCAGCTAATCTACAGTATG: -0.0552; TCATATAGGTAATACAGGTGAAAGGCGGCATCTA: 1.17.
In the case of TGTCAAAGTTCAAAAGTAACGTAAGTATCCACAC, the PBM binding z-score came out at 3.97.
Take ATCTCTAGGTAAAAATAGTTCAGTGAATGCAAAT: the PBM binding z-score stood at 1.11.
TAGCCAAGGTCATGGGCCAGTATACCACGCGAAC had a PBM binding z-score of 4.51.
ACTAGCAGACCAAGGGTCACTCAAGATTAGTCCG: the PBM binding z-score stood at 2.58.
Next, GCTGCTAGGTCTGGTTGGTCAGCTAACGGGTACG: -0.816; GCTTGTAGATTAAGGTTAAGAAAGACTAAGCTAA: 0.125; CCGACTGCGGCATAAGGTTACCATAAGCCAGCCC: 0.0281.
Next, GCTAGTTGGTCAGTAAAAGGTCAGACACCGGTCG: 2.38; CCTACTGGGCCTCGAAAGGTCATTGATTCAGTGA: 3.34.
Next, TAGCCTAGGTCATGCTGGCCAGTATAGTGTCGGC: 2.04; CTCAAAAGGTCGTGCTCAGGTGAGTATACCAAAC: 3.5; CCTTACGGGTCAAGGTTATAGCGCGGGTGGTACG: 3.22.
The sequence ATCTCTAGGTAAAGATAGTTCACTGAATGCAAAT yielded a PBM binding z-score of 1.37.
Turning to CCTCGGAGGGCAACAGGAGGTCAGAGCTGCCAGA, the PBM binding z-score is 3.12.
Regarding TCTTGTAGCTCAAAGGTTAAGAAAGCCGAAGCCT, the PBM binding z-score came to 0.581.
TTACCAAGGTGAAGGGTCGTTGATGCACGCCTTG: the PBM binding z-score is 1.7.
In turn, TTACCAAGGTGAAAGGACGTTGATGCACGCCTTG returned a PBM binding z-score of 0.0674.
In the case of CCGAGTAGGTTATGGGGCATTCCGGCAACGGTGA, the PBM binding z-score was -0.216.
With TCGAGTAGATTACCAATGGGGCATTCAGCTTTCT, the PBM binding z-score was -0.414.
Next, CAAACTAGGTCACGAAAGGTCAAGGTCGAATGAC: 6.61; ACTAATAGTTGAGACGAGGGCAACCGATAGGTTG: 1.27; CAGCCTAGCTCAGGGCCAGTATAGGAGGAACGTT: -0.907.
Take ATCTCTAGGTAAAAGTTCAGTGAGTCCCGAGGAT: the PBM binding z-score turned out to be 2.09.
Next, AGTAAAAGTTCAGGACGAGGTAACGTAAAGCACG: 2.66.
In turn, CCTAGCAGGCCAATCTGGGTCACTTAAGGCTTGA returned a PBM binding z-score of 0.526.
Next, ACTCACGGGTCAACGAGGTTATAGCACGCGTATA: 7.63.
Next, TCTTGTAGATCAATAGTGGTTAAGAAAGTGCGCT: 0.673; CCAACTAGGTCAGAACAGGACAGTGAAGGATGAT: 1.08.
In turn, GCTAGTCGGTCAGTAAAAGGTCACACACCGGTCG gave a PBM binding z-score of 4.18.
Next, ATCGAAAGTTCGTGAGGTGAGTATACAGAAAGGC: 2.02.
